The sample as a whole holds a higher share of hits than the screen did.
Pf Dd2 growth – qHTS Primary assay for Inhibitors of Plasmodium falciparum Dd2 growth in vitro | P. falciparum Dd2 growth, SYBR Green, 72 h | Potency, µM (top dose mostly 28.9 µM), for inactives: at the highest dose activity, negative = inhibition, hits mostly inhibitors | 4.3% of 120,000 active | AID 1347417, 2020; active = well fitted inhibition curve with a large enough effect;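 also: plate controls were DMSO vehicle for no effect and reference drug for full effect; nearly all actives have a fitted effect of over 65% in size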
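Readout: SYBR Green fluorescence, 485 nm excitation, 535 nm emission, after ~16 h lysis at 37C. Before that, Dd2-infected red cells (2.5% hematocrit) grew 72 h with compound, 29 uM top final concentration.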
Numbers without * were called inactive; i = inactive; [ ] = another dose, or the depositor's remark. Potency is read from the fitted curve at half-maximal effect.

SMILES | Pf Dd2 growth
Cn1cc(-c2ccccc2OC(F)(F)F)c2nc(CN3CCNC(=O)C3)cn2c1=O | -12.1%[44.1 µM]
CN1C(=O)c2ccccc2Sc2ccc(NC(=O)N3CCN(c4ccc(F)cc4)CC3)cc21 | 7.94µM*
COc1ccc(CCc2nc3nccc(-c4ccccc4)n3n2)cc1OC | -20.8%
CN1CCCCCCN(C(=O)c2ccc3ccccc3n2)[C@H]2CCC[C@H]2C1=O | 6.31µM*
Cc1ccc(S(=O)(=O)N2CCC3(CC2)SCC(=O)N3Cc2ccco2)cc1 | i
COc1ccc(CNC(=O)Cn2c(-c3ccc(F)cc3)nc(C)cc2=O)cc1OC | i
Cc1ccc(C(=O)N2CCc3cc(CNS(=O)(=O)c4cccs4)ccc32)cc1 | 8.91µM*
COc1cccc(CNC(=O)[C@H]2CCC[C@H]2NC(=O)c2ccncc2)c1OC | i
Fc1ccc(CCC2CCCN(Cc3nccs3)C2)cc1F (configuration not stated) | i
O=C(CN1CCOCC1)N1CC2CC(C1)[C@H]1CCCC(=O)N1C2 (some centres not stated) | -1.2%
O=C(NCCc1ccccn1)c1c[nH]c2ncccc12 | 15.1%[44.1 µM]
N#Cc1ccc(C(=O)N2CCCCCNC(=O)CC2c2ccccc2)cc1 (configuration not stated) | -6.6%
O=C(OCC1CCCO1)c1ccc2c(c1)N(Cc1cccc(F)c1)C(=O)c1ccccc1S2(=O)=O (configuration not stated) | 3.4%
Cc1cnc(CC2CCN(C(=O)NC(C)(C)C)CC2)n1Cc1ccc(F)cc1 | i
O=C(c1csc2nc(-c3ccc(C(F)(F)F)cc3)cn12)N1CCN2CCCC2C1 (configuration not stated) | 3.6%
Cc1oc2c(c1C(=O)N1CCSCC1)CN(Cc1cccc(F)c1)CC2 | 11.2µM*
COC1CCCOC12CCN(C(=O)c1ccc3n[nH]nc3c1)CC2 (configuration not stated) | -4.0%
O=C(COc1ccc(F)cc1)NC1CCN(c2cc(C(F)(F)F)ncn2)CC1 | 5.62µM*
CC1=C(C(=O)Nc2ccc(C)cc2)C(c2ccc(Cl)cc2)n2nnnc2N1 (configuration not stated) | -26.7%
Cc1ncccc1C(=O)N1CC(Oc2ccccc2-c2nc(-c3ccccc3)no2)C1 | 11.2µM*
O=C(NCCCc1ccccc1)C1CN(c2ccc(Cl)cc2)C(=O)N1 (configuration not stated) | -6.5%
CN(C)c1ccc(CNC2(Cc3cc(-c4cccc(O)c4)on3)COC2)cc1 | i
CCOC(=O)C1(Cc2ccccc2F)CCCN(C(=O)c2cccc(C(=O)OC)c2)C1 (configuration not stated) | i
COc1ccc(-c2nnc3ccc(N(C)Cc4ccccc4)nn23)nc1 | 7.94µM*
COc1ccccc1-c1cc(-c2ccc(=O)[nH]c2)c2cncn2c1 | 15.2%[44.1 µM]
SMILES | Pf Dd2 growth
CCOC(=O)C1CCN(C(=O)C2CCN(c3nnc(C)c4c(C)n(-c5ccccc5)nc34)CC2)CC1 | 3.16µM*
CC(C)(C)OC(=O)N1CCC(c2c(C(=O)NCCN3CCCC3)cnn2-c2ccc(Cl)cc2)CC1 | 7.08µM*
Cc1ccc(CN2CCCC3(CN[S+](=O)([O-])c4ccccc4N3)C2)cc1 (configuration not stated) | -26.6%
CCc1ccc(NC(=O)CSC2=Nc3ccccc3C3=NC(CC(=O)NC4CCCCC4)C(=O)N23)cc1 (configuration not stated) | i
O=C(NCCc1noc(C2CC2)n1)C1CCC1 | 16.6%
Cc1ccccc1S(=O)(=O)N1CCn2c(nn(CC3CC3)c2=O)C1 | -8.7%
CCCCNC(=O)C1CCCN(C2CCN(Cc3ccncc3)CC2)C1 (configuration not stated) | -27.9%
Cc1ccccc1C(=O)N1CCc2nc(C(C)C)nc(-c3ccc(O)cc3)c2C1 | -1.0%
O=C1OCC2=C1C(c1ccccc1)NC(=O)N2CC(=O)N1CCCCC1 (configuration not stated) | i
CCn1ccc2cc(S(=O)(=O)N3CCC(C(=O)NCc4ccc(F)cc4)CC3)ccc21 | 13.1%
O=C(c1cnc(Nc2ccccc2)nc1)N1CC[C@H](CO)[C@@H](O)C1 | 7.5%
CCS(=O)(=O)N1CCC[C@H]1C(=O)N1CCCCCCNC(=O)CC1 | 4.6%
COCCn1nc2n(c1=O)CCN(C(=O)Cc1ccc(OC)c(OC)c1)CC2 | 22.6%
COCCOC1CCN(S(=O)(=O)c2cn(C)cn2)CC1 | 47.7%
Cc1cc(NCC(C)n2ccnc2)n2nc(C)c(C)c2n1 (configuration not stated) | -7.3%
O=c1n(-c2ccc(F)cc2F)nc2n1CCN(Cc1ccc(C(F)(F)F)cc1)C2 | i
COc1cccc(CN2C(=O)c3ccccc3Sc3ccc(C(=O)NCCc4ccc(Cl)cc4)cc32)c1 | 11.2µM*
O=C(NCCN1CCCCC1)c1ccc(Cn2c(SCc3ccccc3)nc3cccnc32)cc1 | 5.01µM*
Cc1ccc(Cl)cc1-n1nc(-c2c(C)nc3scc(CC(=O)NCCC(C)C)n3c2=O)cc1C | 7.94µM*
COCCN1C(=O)C(CC(=O)NCCCn2cccn2)=C2CCCCC21 (configuration not stated) | -4.2%
CCc1cccc(C)c1NC(=O)C1CCN(S(=O)(=O)c2cc(Br)cc3c2N(C(C)=O)CC3)CC1 | -25.5%
CCNC(=O)c1coc(COc2ccc3c(c2)C(c2cccc(F)c2)N(C(=O)C(C)C)CC3)n1 (configuration not stated) | 0.708µM*
Cc1nnc(CN(C)C(=O)CC(c2ccccc2)c2ccc(Cl)cc2)o1 (configuration not stated) | -2.3%
CC(C)NC(=O)C(C)[C@@H]1CC[C@@]2(C)CC[C@H](NC(=O)c3cncnc3)[C@@H](C)[C@@H]2[C@H]1O (some centres not stated) | -0.3%[44.1 µM]
Cn1c(=O)[nH]cc(CC(=O)N2C[C@H](C3CC3)[C@@H](N)C2)c1=O | -5.9%
SMILES | Pf Dd2 growth
COc1ccc(C2(C(=O)N3CCC(Cc4ccccc4)CC3)CCOCC2)cc1 | -14.4%
COCC[C@]1(O)CCN(C(=O)CN2C(=O)CNC2=O)C[C@H]1C | 4.1%
O=C(NCCN1CCOCC1)c1c(OCC2CC2)cc(=O)n2c1CCOCC2 | 17.9%
COc1ccc(CN2CCc3nc(C(C)C)nc(-c4ccc(O)cc4)c3CC2)cc1 | 2.24µM*
Cc1ccc(C(=O)N2CCC3(CCCCO3)CC2)cn1 | 21.6%
CCn1ccc2cc(S(=O)(=O)N3CCC(C(=O)NCCc4ccccc4)CC3)ccc21 | -8.9%
CN1C[C@H](NC2CCOCC2)CCC[C@@H](C(=O)NC2CC2)CC1=O | -13.8%[44.1 µM]
CCOCc1nc(C2CCCN(C(=O)c3ccco3)C2)no1 (configuration not stated) | i
Cc1ccccc1C(=O)N1CCC2(CC1)CCN(CCc1ccccc1)c1ccccc1O2 | i
Cc1ccc(N2C(=O)c3n[nH]c(C)c3C2c2ccc(Cl)cc2)cc1 (configuration not stated) | -18.0%
Cc1cc(CN2CCC3(CC2)CC(=O)c2ccc(Cl)cc2O3)no1 | i
CC(C)c1ccc(CC(=O)N2CCCc3ncc(C(=O)Nc4ccc5[nH]ccc5c4)cc32)cc1 | -12.4%
